Assay results as given in PubChem BioAssay (NCI).
This is part of a sample that, as a whole, favours compounds with a hit. Of some 83,000 tested, about 20% had one in any assay.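 Values shown are percent growth following 48 h exposure of cells in 96-well plates to a single concentration of compound; below 10 was considered active.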 Unmarked numbers belong to inactive results. Active and inactive are the calls of the source.

Experiments:
Assay in all cases: NCI-60 one-dose screen, 48 h (100 = growth as untreated, 0 = no growth, -100 = all killed)
Conditions in all cases: 10 µM unless noted
[1] = tested on: HCT-15 colon
[2] = tested on: HT29 colon
[3] = tested on: SNB-75 CNS
[4] = tested on: SNB-19 CNS
[5] = tested on: U251 CNS
[6] = tested on: PC-3 prostate
[7] = tested on: SK-MEL-5 melanoma
[8] = tested on: UACC-62 melanoma
[9] = tested on: LOX IMVI melanoma
[10] = tested on: SK-MEL-28 melanoma

| SMILES | growth [1] | growth [2] | growth [3] | growth [4] | growth [5] | growth [6] | growth [7] | growth [8] | growth [9] | growth [10] |
| --- | --- | --- | --- | --- | --- | --- | --- | --- | --- | --- |
| C=C(CNCCc1ccc(O)cc1)[C@@H]1CC[C@]2(CO)CC[C@]3(C)[C@H](CC[C@@H]4[C@@]5(C)CCC(NCCO)C(C)(C)[C@@H]5CC[C@]43C)[C@@H]12 (stereo not given in full) | -80.9% (active) | -44.1% (active) | -97.8% (active) | -73.2% (active) | -83.7% (active) | -20.1% (active) | -94.2% (active) | -80.8% (active) | -84.1% (active) | -92.4% (active) |
| Cc1ccc(-c2nc(/C=C3/C(=O)Nc4ccccc43)c3ccccn23)cc1 | 26.5% | 42.3% | 88.9% | 99.6% | 85.2% | 78.3% | 82.9% | 84.5% | 77.1% | 133% |
| Cc1ccc(S(=O)(=O)N2CCCC2CO)cc1 (stereo not given) | 95% | 88.5% | 68.1% | 98.9% | 98.1% | 75.6% | 98.4% | 104% | 86.3% | 163% |
| COc1cc(N2C(=O)[C@H](O)C2c2ccc(SC)cc2)cc(OC)c1OC (stereo not given in full) | 12.8% | -14.5% (active) | 83.8% | 35.9% | 14.4% | 22.4% | -13.8% (active) | 33.8% | 25.5% | 67.1% |
| CC1(C)c2[nH]c3ccccc3c2C[C@]2(C)[C@H]3CC=C4[C@@H]5C[C@@](C)(C(N)=O)CC[C@]5(C)CC[C@@]4(C)[C@]3(C)CC[C@@H]12 | 50.9% | 62.7% | 101% | 62.2% | 69.2% | 50.6% | 19.8% | 59.2% | 56.8% | 77.4% |
| O=C(O)CCCN1C(=O)/C(=C/C(Cl)=C/c2ccccc2)SC1=S | -54.3% (active) | 7.49% (active) | 35.9% | 37.4% | 21% | 36.5% | 38.4% | 10.1% | -55.5% (active) | 7.4% (active) |
| COc1ccc(-c2ccc3cnc4sc(-c5ccc(OC)cc5)nc4c3n2)cc1 | 97.6% | 100% | 85.8% | 98.4% | 94.4% | 70.3% | 85.2% | 98.8% | 87% | 107% |
| N#C/C(=C\c1ccc2ccccc2c1)c1cc2ccccc2[nH]1 | 22.5% | 10.9% | 35.6% | 43.8% | 27.8% | 33% | 35.3% | 32.2% | 32.3% | 55.3% |
| O=C(c1ccc(-c2ccccc2)cc1)c1ccc([N+](=O)[O-])cc1 | 103% | 104% | 105% | 101% | 99% | 86.7% | 97.3% | 92.7% | 98.4% | 122% |
| CN1CCN(Cc2ccc(NC(=O)c3cncc(C#Cc4cnc(N)c5ccccc45)c3)cc2C(F)(F)F)CC1 | -82.8% (active) | -14.5% (active) | -73% (active) | -78.5% (active) | -98.5% (active) | -53.1% (active) | -98.1% (active) | -91.4% (active) | -92.1% (active) | -92.9% (active) |
| O=C1Nc2ccccc2/C1=C\c1nc(-c2ccccc2)n2ccccc12 | 80.2% | 91.6% | 79.6% | 103% | 89.6% | 87.4% | 89.7% | 78.3% | 84.6% | 113% |
| CC(=O)Cc1nsc(NC(=O)c2cc(-c3cc(Cl)cc(Cl)c3)oc2C)n1 | 99.4% | 102% | 84.1% | 101% | 93.2% | 93.7% | 99.9% | 88.7% | 97% | 103% |
| COc1ccc2nc3ccc(OC)cc3c(SCCCN)c2c1 | 47.3% | 37.4% | 89.3% | 94.8% | 82.7% | 65.6% | 108% | 113% | 63.1% | 121% |
| CC(C)CCNC(=O)Cn1cccc(NC(=O)OCc2ccccc2)c1=O | 111% | 108% | 79.9% | 103% | 101% | 92.3% | 96.1% | 111% | 89.8% | 98.8% |
| CC(C)=NNc1ccccn1 | 27.9% | 27.4% | 79.2% | 62.3% | 39.6% | 47.1% | 69.7% | 56.6% | 29.7% | 57.1% |
| O=C1c2cccc3cccc(c23)C(=O)N1N1C(=O)c2cccc3c(N4CCOCC4)ccc(c23)C1=O | 101% | 107% | 58.5% | 87.8% | 90.7% | 91.2% | 101% | 90.5% | 90.2% | 102% |
| Cc1cc(Cl)ccc1NC(=O)c1cc2ccccc2cc1O | 13.2% | 80.5% | 38.1% | 20% | -14% (active) | 0.952% (active) | 8.89% (active) | 19.1% | 28.9% | 41.6% |
| COc1ccc(-c2nnc(-c3ccc4c(c3)nc(-c3ccncc3)n4C3CCCCC3)o2)cc1 | 53.6% | 53% | 72.2% | 89.4% | 59.7% | 49.7% | 17.2% | 68.3% | 72.5% | 94.6% |
| O=[N+]([O-])c1ccc(N/N=C(/C(=N/Nc2ccc([N+](=O)[O-])cc2)c2ccccc2)c2ccccc2)cc1 | 16.9% | 16.4% | 90.3% | 93.3% | 53.4% | 82% | 86.3% | 78.6% | 61% | 121% |
| COc1ccc2c(c1)[n+]([O-])c(C(=O)/C=C/C=C(\Cl)c1cc(OC)c(OC)c(OC)c1)c(C)[n+]2[O-] | 95.4% | 101% | -26% (active) | 55.9% | 8.58% (active) | 93% | 121% | 68.2% | 41.7% | 99.1% |
| Cc1cc2c([nH]1)CSc1cc(S(=O)(=O)c3ccccc3)c(=O)[nH]c1-2 | 17.7% [100 µM] | 10.5% [100 µM] | 20% [100 µM] | 37.4% [100 µM] | 15.5% [100 µM] | 23% [100 µM] | -36.7% [100 µM] (active) | 19.1% [100 µM] | 12.1% [100 µM] | 17.9% [100 µM] |
| CC1(C)CC[C@]2(C(=O)O)CC[C@]3(C)C(=CC[C@@H]4[C@@]5(C)C/C(=C/O)C(=O)C(C)(C)[C@@H]5CC[C@]43C)[C@@H]2C1 | 24.4% | 26.6% | 95.4% | 60.1% | 28.3% | 31.4% | 67.8% | 61.6% | 27.4% | 52.2% |
| COC(=O)[C@H]1CCCN1C[C@@H](O)CN1C(=O)/C(=C\c2cc(OC)c(OC)c(OC)c2)c2ccccc21 | 98% | 110% | 86% | 95.9% | 87.3% | 91.4% | 103% | 95.2% | 97.2% | 123% |
| N#CCSc1nnc2n(Cc3ccccc3)c(=O)c3c4c(sc3n12)CCCC4 | 96.2% | 111% | 91.1% | 104% | 101% | 95.2% | 95.3% | 95.6% | 98.1% | 116% |
